Test system: Vero E6 infected with SARS-CoV-2
Assay: inhibition of SARS-CoV-2 cytopathic effect; higher = more antiviral protection, active = above 15
Conditions: 48 h

Measured: inhibition of SARS-CoV-2 cytopathic effect

O=C(/C=C\n1cnc(-c2cc(C(F)(F)F)cc(C(F)(F)F)c2)n1)NNc1cnccn1 [selinexor]
inactive: 1 nM -0.07% | 8.33 nM -3.07% | 100 nM -7.87% | 833.33 nM -8.61% | 10000 nM -8.85%

Nc1nonc1/C(=N/O)Nc1ccc(F)c(Cl)c1
inactive: 1 nM 5.29% | 8.33 nM 3.44% | 100 nM 2.09% | 833.33 nM 0.57% | 10000 nM -2.02%

C[S+](C)CC[C@H](N)C(=O)O [cabagin]
inactive: 1 nM -1.01% | 8.33 nM -0.84% | 100 nM -0.11% | 833.33 nM 0.92% | 10000 nM 0.96%

O=C(Cc1ccccc1)Nc1nc2ccc(Cl)cc2c2nc(-c3ccco3)nn12
inactive: 1 nM 3.65% | 8.33 nM 4.32% | 100 nM 3.84% | 833.33 nM 2.42% | 10000 nM 4.22%

CO[C@H]1/C=C/O[C@@]2(C)Oc3c(C)c(O)c4c(O)c(c(/C=N/N5CCN(C6CCCC6)CC5)c(O)c4c3C2=O)NC(=O)/C(C)=C\C=C\[C@H](C)[C@H](O)[C@@H](C)[C@@H](O)[C@@H](C)[C@H](OC(C)=O)[C@@H]1C [rifapentine]
inactive: 1 nM -8.98% | 8.33 nM -0.78% | 100 nM -1.42% | 833.33 nM 1.06% | 10000 nM 1.47%

CCNC(=O)[C@H]1O[C@@H](n2cnc3c(N)nc(NCCc4ccc(CCC(=O)O)cc4)nc32)[C@H](O)[C@@H]1O
inactive: 1 nM -1.55% | 8.33 nM -1.11% | 100 nM -2.43% | 833.33 nM -1.74% | 10000 nM 1.23%
